# Measured values reported in PubChem BioAssay AID2766 (Sanford-Burnham Center for Chemical Genomics, 2010).
# The list shows a part of the results. Active and inactive are the calls of the source. Rule as the data show it: active = inhibition above about 50%; inactive = the rest.
# Molecular target: Apelin receptor (Homo sapiens) (UniProt P35414)
# Assay: APJ antagonists blocking beta-arrestin recruitment, confirmation, cell-based, luminescence, single concentration, uHTS hits (AID 2766)
# Conditions: antagonist mode, at 20 µM, stronger effect = higher value
# Sequence of Apelin receptor (Homo sapiens) (P35414 whole entry, looked up): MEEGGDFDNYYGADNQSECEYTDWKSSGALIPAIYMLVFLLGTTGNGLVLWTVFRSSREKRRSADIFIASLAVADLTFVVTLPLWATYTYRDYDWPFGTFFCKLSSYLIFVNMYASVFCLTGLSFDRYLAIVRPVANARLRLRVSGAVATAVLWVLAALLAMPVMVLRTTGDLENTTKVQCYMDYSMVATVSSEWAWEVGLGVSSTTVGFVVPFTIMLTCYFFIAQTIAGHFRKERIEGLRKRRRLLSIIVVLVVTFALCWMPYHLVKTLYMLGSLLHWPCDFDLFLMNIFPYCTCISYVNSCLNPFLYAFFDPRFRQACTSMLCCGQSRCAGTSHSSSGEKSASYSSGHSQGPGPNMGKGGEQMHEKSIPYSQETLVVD
compound,measurement,value
CCOC(=O)c1c(N)n(Cc2ccccc2)c2nc3ccccc3nc12,inhibition,35% (inactive)
